# CHRM1 antagonist = human CHRM1 antagonism; AID 588852; 360,000 compounds, 1.3% hits; inhibition, % at 3 µM; CHO-K1 hM1, Fluo-8 calcium fluorescence, ACh EC80 antagonist; P11229;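 active = percent inhibition above its own plate's cutoff, namely the mean of that plate's compound wells plus 3 SD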;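 note: peak over basal fluorescence ratio during 140 s after agonist addition; 0% = ACh EC80 plus DMSO and 100% = DMSO alone without agonist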
# Target sequence (P11229 whole entry, looked up): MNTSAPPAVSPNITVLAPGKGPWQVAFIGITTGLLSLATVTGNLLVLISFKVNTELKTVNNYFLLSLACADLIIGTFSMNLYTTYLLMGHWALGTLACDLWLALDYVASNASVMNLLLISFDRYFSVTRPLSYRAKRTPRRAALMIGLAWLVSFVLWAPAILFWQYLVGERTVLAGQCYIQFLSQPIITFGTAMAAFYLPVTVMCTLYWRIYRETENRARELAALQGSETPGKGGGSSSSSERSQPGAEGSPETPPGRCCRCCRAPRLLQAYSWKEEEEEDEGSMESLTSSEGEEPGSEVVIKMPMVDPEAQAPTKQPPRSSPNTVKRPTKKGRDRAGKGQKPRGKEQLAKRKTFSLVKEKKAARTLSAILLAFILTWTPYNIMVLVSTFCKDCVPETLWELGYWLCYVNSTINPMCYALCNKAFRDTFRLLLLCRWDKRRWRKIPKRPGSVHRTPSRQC
# CHO-K1 Ca antag = counter-screen for M1 antagonists: effect in parental CHO-K1 cells; ATP-induced calcium, Fluo-8 fluorescence; inhibition, % at 3 µM; 360,000 compounds, 0.6% hits; AID 602250;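 active = inhibition above a per-plate cutoff, the plate's mean sample inhibition plus 3 SD, cut at about 24% in these data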;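 note: 0% = DMSO plus EC80 ATP and 100% = DMSO alone without ATP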
# M1 ag = agonists of human M1 muscarinic receptor | P11229 | activation, % at 3 µM | CHO-K1 hM1, Fluo-8 calcium fluorescence, agonist mode; 0% DMSO, 100% acetylcholine EC100 | AID 588814 | 360,000 compounds, 0.33% hits;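 active = activation above the run's mean compound activation plus 3 SD, cut at about 16% in these data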;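 note: peak over basal fluorescence ratio within a 140 s kinetic read after compound addition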
# CHO-K1 Ca ag = counter-screen for M1 agonists: effect in parental CHO-K1 cells | Fluo-8 calcium fluorescence; scaled to maximal ATP response, vehicle zero | activation, % at 3 µM | 360,000 compounds, 0.48% hits; in the data active = activation above about 15%;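 note: untransfected CHO-K1 host cells lacking M1 receptor as counterscreen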
# CHRM1 PAM = human CHRM1 positive allosteric modulation; P11229; CHO-K1 hM1, Fluo-8 calcium fluorescence, ACh EC20; 0% = ACh EC20, 100% = maximal ACh; activation, % at 3 µM; 360,000 compounds, 0.088% hits; AID 588819; in the data active = activation above about 19%, passing the limit was not always enough
# CHO-K1 Ca PAM = counter-screen for M1 PAMs: effect in parental CHO-K1 cells | activation, % at 3 µM | 360,000 compounds, 0.02% hits | AID 602247 | ATP EC20, Fluo-8 calcium fluorescence; 0% at ATP EC20, 100% at ATP max;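 active = activation above the run cutoff, the mean activation of all test compounds plus 3 SD, cut at about 40% in these data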;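 note: peak over basal fluorescence ratio in a 140 s read after ATP addition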
# * marks the source's active call; other numbers are inactive results; x = no result shown. Shown are actives, neighbours in structure and some others; about 2.3% of the full set was active somewhere.
SMILES,CHRM1 antagonist,CHO-K1 Ca antag,M1 ag,CHO-K1 Ca ag,CHRM1 PAM,CHO-K1 Ca PAM
CCN(CC)CCCOC(=O)C(OC)(c1ccccc1)c1ccccc1,99*,-6,-12,0,-36,3
COC(=O)C1=C(c2ccc(OC)c(OC)c2)C[C@@H]2CC[C@H]1N2C(=O)NC1Cc2ccccc2C1,1,-6,-8,-1,5,7
CCN1C[C@]2(COC(=O)c3ccccc3N)CC[C@H](OC)C34[C@@H]5C[C@H]6[C@H](OC)[C@@H]5[C@](O)(C[C@@H]6OC)[C@@](O)([C@H]13)[C@@H](OC)[C@@H]42,-23,-6,-3,0,14,-9
CCOC(=O)[C@]12Cc3ccc(C)cc3[C@H]1N(C1CCCCC1)C(=O)c1cc(OC)ccc12,x,1,x,2,x,14
Cc1ccc(C[n+]2c(-c3ccc(C)cc3)cc(-c3ccc(C)cc3)cc2-c2ccc(C)cc2)cc1,33*,17,2,14,-13,4
CCC(CO)(C(=O)OC1CC2CCC(C1)N2C)c1ccccc1 (stereo not drawn),101*,-9,-10,0,-28,20
CCOP(=S)(NN(Cc1ccccc1)C(=O)c1ccccc1)OCC,-12,-3,-9,0,5,13
c1ccc(CNC2CN3CCC2CC3)cc1 (stereo not drawn),59*,-4,-9,0,-28,5
Clc1ccccc1CNC1CN2CCC1CC2 (stereo not drawn),39*,1,-10,0,-20,7
COC(=O)C1=C(c2ccc(F)cc2OCc2ccccc2)C[C@@H]2CC[C@H]1N2C(=O)NCc1ccccc1C(F)(F)F,32*,-7,-9,0,-24,-9
COc1ccc(C(=O)C2CCCN(Cc3ccc(C)s3)C2)c(OC)c1 (stereo not drawn),1,-9,-7,1,-8,11
Cc1nc2ncnn2c(C)c1CCC(=O)N1CCC2(CC1)OCCO2,0,4,-2,0,0,8
COC(=O)C1=C(c2ccccc2)C[C@@H]2CC[C@H]1N2C(=O)NCc1cccc2ccccc12,-12,-23,-9,0,10,24
CCC(=O)c1c(O)n(C2CCCCCC2)c(=O)[nH]c1=O,-1,28*,-3,0,1,-6
Cc1ccc(-n2c(O)c(C=Nc3ccc(Br)cn3)c(=O)[nH]c2=O)cc1,0,-5,-5,0,4,16
CNc1ccc2oc(C[C@H]3O[C@@]4(CC[C@H]3C)O[C@H]([C@H](C)C(=O)c3ccc[nH]3)[C@H](C)C[C@H]4C)nc2c1C(=O)O,94*,49*,105*,33*,-21,-5
C=CC(=O)OCCO,-2,-12,-5,0,7,2
CN1CCN(CCC(=O)OC2CC3CCC(C2)N3C)CC1 (stereo not drawn),-10,7,-4,0,-3,-2

# Screening data as filed in PubChem.
